# From ChEMBL document CHEMBL4513146, “CO-ADD screening of Karazin Kharkiv National University (Ukraine) compounds”
# Potency and affinity values are given separately.
# How the values were obtained:
# Klebsiella pneumoniae = conditions: Concentration 32 ug.mL-1;; ASSAY_TEST Inhibition of Bacterial Growth; detection method Absorption (OD600); MEDIA CAMHB; plate type 384well; NBS; CORNING #3640; time 18 hr
# Candida albicans = conditions: Concentration 32 ug.mL-1; ASSAY_TEST Inhibition of Fungal Growth; detection method Absorption (OD530)
# Cryptococcus neoformans = conditions: Concentration 32 ug.mL-1; ASSAY_TEST Inhibition of Fungal Growth; detection method Resazurin; Absorption (OD600-OD570); plate type 384well; NBS; CORNING #3640
Compound,Inhibition (Klebsiella pneumoniae) [%],Inhibition (Candida albicans) [%],Inhibition (Cryptococcus neoformans) [%]
CCc1ccccc1Sc1nccn2c(=O)n(CC(=O)N3CCN(c4ccc(F)cc4)CC3)nc12,3.21,4.71,-7.3
O=C(Cn1nc2nc(Nc3ccc(F)cc3)ccn2c1=O)N1CCCc2ccccc21,14.82,2.56,-7.45
CCCCNC(=O)Cn1nc2n(Cc3ccco3)c(=O)c3sccc3n2c1=O,5.33,0.44,-11.54
CCOc1ccccc1NC(=O)Cn1nc2c(Sc3ccc(C)cc3C)nccn2c1=O,5.52,-0.73,-9.54
CCOC(=O)c1ccccc1NC(=O)Cn1nc2c3sc(N4CCCC4)nc3ncn2c1=O,9.28,9.32,-6
COc1ccc(NC(=O)c2ccc3nn(CC(=O)Nc4ccc(C(C)=O)cc4)c(=O)n3c2)cc1,4.63,12.89,-6.52
CCc1cccc(NC(=O)Cn2nc3c(Sc4ccc(C)cc4C)nccn3c2=O)c1,-3.14,5.97,-23.88
Cc1cc(C)cc(Nc2nc(C)cc3nn(CC(=O)Nc4cc(F)ccc4F)c(=O)n23)c1,17.33,4.37,-7.31
Cc1ccc(CSc2nnc3c(=O)n(-c4ccc(Br)cc4)ccn23)cc1,11.07,8.75,-7.86
Cc1ccc(Oc2nccn3c(=O)n(CC(=O)NCc4cccs4)nc23)cc1,11.41,2.18,-8.11
CC(C)c1nnc2c(SCC(=O)Nc3ccccc3C(F)(F)F)nc3ccccc3n12,13.6,0.36,-15.63
COc1cccc(NC(=O)Cn2nc3c(Oc4cccc(OC)c4)nccn3c2=O)c1,3.74,3.44,-0.95
CCOC(=O)c1cccc(NC(=O)Cn2nc3c4cc(-c5ccc(C)c(C)c5)nn4ccn3c2=O)c1,-4.81,21.87,-17.02
CCCCOc1ccc(-c2cc3c4nnc(SCC(=O)N(C)c5ccc(F)cc5)n4ccn3n2)cc1,3.98,15.18,-9.29
COc1ccc(NC(=O)Cn2nc3ccc(Sc4ccccc4)nn3c2=O)cc1,3.54,3.37,-9.77
C=Cc1ccc(Cn2nc3c(=O)n(-c4cccc(Cl)c4C)ccn3c2=O)cc1,-0.98,-0.15,-8.23
CCOc1ccc(-n2ccn3c(SCC(=O)Nc4ccc5c(c4)OCCO5)nnc3c2=O)cc1,3.14,6.39,-10.75
O=C(NCc1ccccc1)c1ccc2nn(CC(=O)N3CCN(c4ccccc4)CC3)c(=O)n2c1,13.57,3.02,-23.82
Cc1ccc(Cl)cc1NC(=O)Cn1c(=O)c2nnc(C(C)C)n2c2ccccc21,5.77,3.52,-16.4
N#Cc1ccccc1NC(=O)Cn1nc2c(Oc3ccccc3)nccn2c1=O,2.81,-0.12,-5.65
C=Cc1ccc(Cn2nc3c(=O)n(-c4ccc(C)c(C)c4)ccn3c2=O)cc1,9.34,3.74,-5.84
CCOC(=O)c1ccccc1NC(=O)Cn1nc2ccc(C(=O)Nc3ccc(OC)cc3)cn2c1=O,-1.54,25.24,-9.29
O=C(CCc1nnc2c(N3CCCCC3)nc3ccccc3n12)NCc1ccccc1F,14.62,1.76,-9.32
CCOc1ccc(-n2ccn3c(SCC(N)=O)nnc3c2=O)cc1,16.24,1.43,-5.27
COC(=O)c1ccccc1NC(=O)Cn1nc2c3sc(N4CCCC4)nc3ncn2c1=O,7.53,3.62,-7.62

Compound,Inhibition (Klebsiella pneumoniae) [%],Inhibition (Candida albicans) [%],Inhibition (Cryptococcus neoformans) [%]
Cc1ccc(-c2ccc3nn(Cc4cc(F)cc(F)c4)c(=O)n3n2)cc1C,3.15,0.47,-8.58
Cc1ccccc1Oc1nc2ccccc2n2c(=O)n(CC(=O)Nc3cccc(C(F)(F)F)c3)nc12,12.65,1.53,-23.54
Cc1ccc(Oc2nccn3c(=O)n(CC(=O)Nc4cc(F)ccc4F)nc23)cc1,10.7,4.41,-11.42
Cc1cc2nn(CC(=O)Nc3ccc(F)cc3Cl)c(=O)n2c(Nc2ccccc2C)n1,1.95,30.65,-16.44
CCCn1c(=O)c2sccc2n2c(=O)n(CC(=O)c3ccccc3)nc12,3.65,4.43,-9.13
COc1ccccc1N1CCN(C(=O)Cn2nc3ccc(-c4ccc(Cl)cc4)nn3c2=O)CC1,12.66,-1.54,-12.15
Cc1nnc2ccc(S(=O)(=O)N(Cc3ccccc3F)c3ccc(Cl)cc3)cn12,-3.84,0.4,-8.97
O=C(Cn1nc2c3cc(-c4ccc(Cl)cc4)nn3ccn2c1=O)Nc1ccc2c(c1)OCCO2,7.68,-1.89,-18.54
Cc1cc(C)cc(Nc2nc(C)cc3nn(CC(=O)Nc4cc(F)cc(F)c4)c(=O)n23)c1,13.54,4.35,-10.24
Cc1ccc(NC(=O)Cn2nc3ccc(SCc4ccc(Cl)cc4)nn3c2=O)cc1C,8.36,3.97,-21.31
CCCCOc1ccc(-c2cc3c4nnc(SCC(=O)Nc5cccc(C)c5C)n4ccn3n2)cc1,1.05,-0.05,-18.62
C=Cc1ccc(CN(c2ccc(F)cc2)S(=O)(=O)c2ccc3nnc(C)n3c2)cc1,5.5,1.83,-7.48
COc1cc(NC(=O)Cn2nc3ccc(-c4ccc(C)c(C)c4)nn3c2=O)cc(OC)c1,2.14,14.91,-15.3
Cc1ccc(CN(c2ccccc2)S(=O)(=O)c2ccc3nncn3c2)cc1,-1.94,-3.84,-7.34
COc1cccc(CN(c2ccc(C)c(F)c2)S(=O)(=O)c2ccc3nncn3c2)c1,1.02,-0.35,-8.8
CCOc1ccc(-n2ccn3c(SCC#N)nnc3c2=O)cc1,5.38,1.02,-3.42
CC(C)c1nnc2c(SCC(=O)Nc3ccccc3Br)nc3ccccc3n12,12.82,4.2,-6.3
Cc1cc(C)c(NC(=O)CSc2nnc3c4cc(-c5ccccc5)nn4ccn23)c(C)c1,10.34,10.47,-13.87
Cc1ccc(Sc2nccn3c(=O)n(CC(=O)Nc4c(C)cc(C)cc4C)nc23)c(C)c1,17.85,-0.74,-21.38
COc1ccc(OC)c(NC(=O)Cn2nc3c(SCc4ccc(Cl)cc4)nccn3c2=O)c1,1.59,23.62,-18.91
COc1ccc(NC(=O)Cn2nc3cc(C)nc(Nc4cc(C)cc(C)c4)n3c2=O)cc1,10.21,1.22,-8.99
COc1cccc(-n2ccn3c(SCC(=O)Nc4ccc(Cl)cc4)nnc3c2=O)c1,5.48,2.88,-10.21
COc1ccccc1CNC(=O)Cn1nc2c(N3CCSCC3)nccn2c1=O,3.04,3.29,-6.25
COc1ccc(CNC(=O)CCc2nnc3c(N4CCCCC4)nc4ccccc4n23)cc1OC,15.18,6.91,-22.66
